Most compounds without a hit are left out; they make up all but 0.9% or so of the library.
TDP1 block: blocks human tyrosyl-DNA phosphodiesterase 1; Q9NUW8; 350,000 tested, 0.28% active; recombinant TDP1, AlphaScreen DNA substrate cleavage; Potency, µM (series often up to 130 µM), usual class: inhibitors; further: nearly all actives have a fitted effect of over 40% in size
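E. coli-derived human Tdp1, 1 nM final. Cpd preinc 15 min RT; substrate 15 nM final, 5 min RT; AS bead mix 10 ug/ml final, 10 min RT. Signal loss = tyrosine-FITC cleavage. No-enzyme wells = max signal.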
Lamin A splicing: modulators of lamin A splicing; HeLa LMNA splicing GFP/RFP minigene ratio, 48 h; Potency, µM (titrated, usually from 46.1 µM), most hits filed as inhibitors; 200,000 tested, 0.01% active; active means well fitted inhibition curve with a large enough effect in the signal ratio, with a control signal flat, not every such curve was filed as active; inconclusive means small, poorly fitted or top-dose-only effect, or effect the other way, or a change in a side signal; the % refers to the signal ratio
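Read-out is the ratio of GFP to DsRed2 object intensity, acquired by 488 nm laser-scanning cytometry on HeLa lamin A-EGFP minigene reporter cells. Compound incubation 48 hrs at 37 °C in Opti-MEM with 2% FBS; DMSO 0.5% final.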
KAT2A inh: GCN5L2 (KAT2A) acetyltransferase inhibition. Q92830. GCN5L2 HAT assay, ThioGlo1 CoA-SH fluorescence. Potency, µM (top dose mostly 58.9 µM), most hits filed as inhibitors. 390,000 tested, 0.21% active. AID 504327
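qHTS, 1536-well. 20nM enzyme, pH 7.5 HEPES/EDTA/Tween-20 buffer; 15 min compound preinc., RT. Start: 75uM H3(1-25), 70uM AcCoA, 50uM ThioGlo1. Read Ex340/Em540 at t=0 (autofluorescence flag) and t=20 min.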
RECQ1 inh: blocks DNA unwinding by human RECQ1; P46063; RECQ1 DNA unwinding, red fluorescence kinetic read; Potency, µM (series often up to 57.3 µM), most hits filed as inhibitors; 240,000 tested, 0.54% active; further: nearly all actives have a fitted effect of over 30% in size
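RECQ1T1 50 nM; forked duplex (20 bp + 30-nt ss tails) 200 nM, ATP 2 mM final; pH 8.0, 2 mM MgCl2, 2.5 ug/ml poly(dI-dC); 15 min compound preincubation; discontinuous kinetic read over 2 h at RT.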
BLM helicase inh: blocks DNA unwinding by human BLM helicase. P54132. recombinant BLM DNA unwinding, fluorescence dequenching. Potency, µM (top dose mostly 56.1 µM), actives largely listed as inhibitors. 350,000 tested, 0.2% active; further: nearly all actives have a fitted effect of over 35% in size
APE1 inh: blocks human APE1 abasic DNA cleavage | AID 2517 | recombinant APE1, TAMRA/BHQ-2 abasic DNA cleavage fluorescence | Potency, µM (series often up to 65.8 µM), most hits filed as inhibitors | 350,000 tested, 0.35% active | P27695; further: nearly all actives have a fitted effect of over 55% in size
Target sequence (P27695 whole entry, looked up): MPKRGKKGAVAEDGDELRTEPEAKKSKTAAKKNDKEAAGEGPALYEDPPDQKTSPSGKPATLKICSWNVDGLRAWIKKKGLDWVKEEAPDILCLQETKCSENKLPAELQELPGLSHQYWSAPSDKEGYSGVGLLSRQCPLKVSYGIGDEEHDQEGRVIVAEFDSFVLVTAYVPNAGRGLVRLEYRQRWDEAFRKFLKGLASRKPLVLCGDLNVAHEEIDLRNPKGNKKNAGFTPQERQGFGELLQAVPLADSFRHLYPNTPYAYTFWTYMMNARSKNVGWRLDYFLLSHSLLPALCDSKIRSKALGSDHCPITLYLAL
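Enzyme (0.75 nM final) and test compound are incubated 15 min at room temperature before adding 50 nM quenched THF abasic-site duplex. Cleavage dequenches TAMRA, followed at 525/598 nm over three reads one minute apart.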
Hits are given with their value; n = inactive; u = inconclusive; x = no result given; ! = not confirmed by another sample; [ ] = another dose, or the depositor's remark. Unless noted, the call rests on the fitted dose curve; in most records, active means well fitted curve in the direction sought with a large enough effect; inconclusive means small, poorly fitted or top-dose-only effect, or another doubt; inactive means no such curve, though single readings can be large; an effect the other way counts as inactive or inconclusive.

SMILES	TDP1 block	Lamin A splicing	KAT2A inh	RECQ1 inh	BLM helicase inh	APE1 inh
CN(C)C(=O)Nc1cccc(C(F)(F)F)c1	n	x	x	n	x	n
CN(C)C(=S)SSC(=S)N(C)C	n	u	14µM	n	n	n
O=[N+]([O-])c1ccc(-c2[se]c3ccccc3c2I)cc1	n	x	25µM	n	n	n
Oc1cccc[c]1[Hg][Cl]	x	x	0.089µM	x	n	x
COP(=O)(OC)c1nc(-c2cccc3ccccc23)oc1N1CCOCC1	n	n	28µM	n	n	n
Cn1cccc1/C=C1/C(=O)NC(=S)N(Cc2ccc(F)cc2)C1=O	x	x	n	25.1µM	u	u
OC(c1ccc(Cl)cc1)(c1ccc(Cl)cc1)C(Cl)(Cl)Cl	n	x	x	n	x	n
N#CC(C#N)=NNc1ccc(OC(F)(F)F)cc1	n	x	u	n	u	u
Nc1c([N+](=O)[O-])ccc(Oc2ccccc2)c1Cl	n	x	n	n	n	n
CCOP(=S)(OCC)Oc1nc(Cl)c(Cl)cc1Cl	50µM!	n	u	n	n	n
Cc1cccc(N2C(=O)NC(=O)/C(=C\c3ccc4c(c3)CCCN4Cc3ccccc3)C2=O)c1	n	n	n	32µM	n	n
Cc1cc(/C=C2\C(=O)NC(=O)N(c3ccccc3F)C2=O)c(C)n1-c1cc(C(=O)O)cc(C(=O)O)c1	x	x	n	x	n	11µM
Oc1cc[c]([Hg][Cl])cc1	x	x	0.14µM	x	n	x
O=C1C[C@@H](c2ccc(O)cc2)Oc2cc(O)cc(O)c21	n	n	n	n	n	n
CCCCn1c(NC(=O)c2ccc(Br)o2)c(C(=O)OCC)c2nc3ccccc3nc21	n	u	n	n	22.4µM	n
O=c1ccc2cc(O[C@H]3O[C@@H](CO)[C@@H](O)[C@@H](O)[C@@H]3O)c(O)cc2o1	n[21 µM]	n	u	n	n	x
COC1=CC23CCCN2CCc2cc4c(cc2C3C1O)OCO4 (stereo not drawn)	n	x	n	n	n	n
CCC12CCN(CCc3ccc([N+](=O)[O-])cc3)CC1Oc1c(O)cccc12 (stereo not drawn)	x	x	x	x	x	n
Cc1cc(/C=C2/C(=O)NC(=O)N(C)C2=O)c(C)n1-c1ccccc1	n	u	n	n	n	n
Oc1c(Cl)cc(Cl)cc1Cl	n	x	x	u	x	n
Cc1ccc(N2C(=O)NC(=O)/C(=C/c3ccoc3)C2=O)cc1	3.16µM	x	n	12.6µM	15.8µM	1.58µM
CCS(=O)(=O)N1N=C(c2cccc(NS(C)(=O)=O)c2)CC1c1ccccc1 (stereo not drawn)	n	u	n	35.5µM	n	n
Cc1cc(C)cc(N2C(=O)NC(=O)/C(=C\C=C\c3ccco3)C2=O)c1	n	u	n	14µM	n	n
O=C1NC(=O)N(Cc2ccc(F)cc2)C(=O)/C1=C\C=C\c1ccco1	x	x	n	28µM	u	u
CC(=O)N1CC[N+](C)(C)CC1	n	x	20µM	n	n	n
SMILES	TDP1 block	Lamin A splicing	KAT2A inh	RECQ1 inh	BLM helicase inh	APE1 inh
CCCCN1C(=O)/C(=C/c2ccc(N(C)C)cc2)C(=O)N(Cc2ccco2)C1=O	n	n	u	28.2µM	u	u
CC[N+](CC)(CC)CCOc1cccc(OCC[N+](CC)(CC)CC)c1OCC[N+](CC)(CC)CC	n	u	12.6µM	n	n	n
C/C1=C/C(=O)O[C@@H]2C[C@@H](CC[C@H](C)/C=C\CC1)O[C@@](O)(C1CSC(=O)N1)C2 (stereo partly drawn)	n	x	n	n	n	n
CCCCCCCCOC(=O)c1ccccc1C(=O)OCCCCCCCC	n	u	n	n	n	n
C[N+](C)(C)Cc1ccccc1	n	n	n	n	n	n
Cc1ccccc1O	n	x	n	n	x	n
CCCCN1C(=O)/C(=C\c2ccco2)C(=O)N(CCc2ccccc2)C1=O	n	n	39.8µM	31.6µM	u	u
CC1(C)OC(c2ccccc2)=C/C(=C/C=C2C(=O)NC(=S)NC2=O)O1	n	u	n	25.1µM	22.4µM	n
Cc1cc(C=C2C(=O)N(C)C(=S)N(C)C2=O)c(C)n1-c1cccnc1	n	n	n	n	17.8µM	n
CC1=NN(c2ccccc2)C(=O)C1/C=C1/C(=O)NC(=O)N(c2cccc(C)c2)C1=O (stereo not drawn)	n	n	n	n	n	n

High-throughput results: PubChem BioAssay, National Center for Advancing Translational Sciences (NCATS)
